The text below walks through data of PubChem BioAssay (Tox21).

A short description of test [1]: qHTS assay to identify small molecule antagonists of the estrogen receptor beta (ER-beta) signaling pathway - cell viability counter screen (AID 1259382; active = well fitted curve in the direction sought with a large enough effect in the repeat runs; an effect the other way counts as inactive or inconclusive;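 also: HEK293T cells carrying ER-beta-UAS-bla reporter stimulated with estradiol; series mostly up to about 92 µM; nearly all actives have a fitted effect of over 55% in size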). In outline: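 ER-beta-UAS-bla HEK293T cells in 2% charcoal-stripped FBS medium, treated with compound plus 1 nM 17-beta-estradiol for 16 h at 37C. Viability read by CellTiter-Glo luminescence after 30 min at room temperature in the same wells.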

Test [2] has as its target Estrogen receptor (Homo sapiens) (UniProt P03372). Put plainly: qHTS assay to identify small molecule agonists of the estrogen receptor alpha (ER-alpha) signaling pathway in the presence of an antagonist (AID 1259383). Also: top concentration of the series differs between compounds; nearly all actives have a fitted effect of over 15% in size. The method, boiled down:
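VM7Luc4E2 cells express endogenous full-length ER-alpha with an ERE-luciferase reporter and were hormone-deprived for 5 days. Compounds at 15 concentrations were added with 10.0nM ICI-182,780 for 22hr at 37C. Luminescence was read with ONE-Glo.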

A short description of test [3]: qHTS assay to identify small molecule agonists or antagonists of the thyroid stimulating hormone receptor (TSHR) signaling pathway - wild type cell line counter screen (AID 1259384). In outline:
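Counter screen in untransfected Hek293: compounds (15-point titration, triplicate) plus phosphodiesterase inhibitor Ro20-1724 added after 18 h plating; 30 min RT. Intracellular cAMP via competitive d2/cryptate immunoassay, 1 h incubation.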

In test [4] the target is Thyrotropin receptor (Homo sapiens) (UniProt P16473). The test can be described thus: qHTS assay to identify small molecule antagonists of the thyroid stimulating hormone receptor (TSHR) signaling pathway (AID 1259385). Also: nearly all actives have a fitted effect of over 20% in size. The method, boiled down: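 Antagonist mode: compound-treated TSHR-expressing HEK293 cells were stimulated with 1.5 ng/mL TSH (final) in presence of Ro20-1724 for 30 min at RT. HTRF cAMP detection after 1 h; each compound tested at 15 concentrations, triplicate.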

Test [5] can be described thus: qHTS assay to identify small molecule agonists of the estrogen receptor alpha (ER-alpha) signaling pathway in the presence of an antagonist - cell viability counter screen (AID 1259386; active = well fitted curve in the direction sought with a large enough effect in the repeat runs; an effect the other way counts as inactive or inconclusive;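 also: cells exposed to compounds for 22 h at 37 °C before the viability read; nearly all actives have a fitted effect of over 30% in size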; also: potency is read from the fitted curve at half-maximal effect; as to activity change, negative = cytotoxicity: series mostly up to about 92 µM). The method, boiled down: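 Cell viability in VM7Luc4E2 cells (endogenous full-length ER-alpha) measured by CellTiter-Fluor fluorescence in the same wells as the luciferase screen. Cells pre-cultured 5 days in charcoal-stripped serum, then treated 22 h with compounds at 15 concentrations plus 10.0nM ICI-182,780.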

The target of test [6] is Progesterone receptor (Homo sapiens) (UniProt P06401). Put plainly: qHTS assay to identify small molecule agonists of the progesterone receptor (PR) signaling pathway (AID 1346784). Also: nearly all actives have a fitted effect of over 30% in size. In outline: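 Fluorescence from LiveBLAzer B/G FRET substrate cleavage (2 hr, RT) reported PR activation in PR-UAS-bla HEK 293T cells treated 16 hr at 37C/5% CO2 with compounds; medium contained 2% charcoal-stripped FBS.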

Test [7] shares this target. The test can be described thus: qHTS assay to identify small molecule antagonists of the progesterone receptor (PR) signaling pathway (AID 1346795; active = well fitted inhibition curve with a large enough effect in the signal ratio in the repeat runs, not every such curve was filed as active; the % refers to the signal ratio). In outline:
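Fluorescence intensity measured 2 hr after adding beta-lactamase FRET substrate to PR-UAS-bla HEK293T cells that had been co-treated 16 hr with compound and 1 nM R5020 (final concentration) in 2% charcoal-stripped FBS.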

A short description of test [8]: qHTS assay to identify small molecule antagonists of the progesterone receptor (PR) signaling pathway - cell viability counter screen (AID 1346798; active = well fitted curve in the direction sought with a large enough effect in the repeat runs; an effect the other way counts as inactive or inconclusive; also: series mostly up to about 92 µM; nearly all actives have a fitted effect of over 50% in size). In outline: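 CellTiter-Glo luminescence; PR-UAS-bla HEK293T, 3,000 cells/well; compound + R5020, 16 hr, 37C/5% CO2; 30 min RT before read.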
Test [9] can be described thus: qHTS assay to identify small molecule agonists of the progesterone receptor (PR) signaling pathway - cell viability counter screen (AID 1346799). Also: nearly all actives have a fitted effect of over 45% in size. In outline: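 In parallel with the beta-lactamase readout, cytotoxicity toward PR-UAS-bla HEK293T cells was measured by CellTiter-Glo luminescence following 16 hr compound incubation in 2% charcoal-stripped FBS medium.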

Test [10] is described as follows: qHTS assay to identify small molecule antagonists of the TGF-beta/Smad signaling pathway - cell viability counter screen (AID 1346824; active = well fitted curve in the direction sought with a large enough effect in the repeat runs; an effect the other way counts as inactive or inconclusive; also: nearly all actives have a fitted effect of over 50% in size). The method, boiled down: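 Cytotoxicity counter-screen run in the same wells as the beta-lactamase Smad reporter read: CellTiter-Glo luminescence after 30 min at room temperature. HEK 293T SBE-bla cells had 5 hr compound exposure at 37 C with TGF-beta1 (0.25 ng/mL stock).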

Values without a mark were called inactive. Inconclusive results are not listed. The source made the active and inactive calls. Unless noted, calls follow the shape of the full dose curve.
% is scaled to controls: 0 for no effect and ±100 for the full control effect.

Thyrotropin receptor (Homo sapiens), sequence (P16473 whole entry, looked up): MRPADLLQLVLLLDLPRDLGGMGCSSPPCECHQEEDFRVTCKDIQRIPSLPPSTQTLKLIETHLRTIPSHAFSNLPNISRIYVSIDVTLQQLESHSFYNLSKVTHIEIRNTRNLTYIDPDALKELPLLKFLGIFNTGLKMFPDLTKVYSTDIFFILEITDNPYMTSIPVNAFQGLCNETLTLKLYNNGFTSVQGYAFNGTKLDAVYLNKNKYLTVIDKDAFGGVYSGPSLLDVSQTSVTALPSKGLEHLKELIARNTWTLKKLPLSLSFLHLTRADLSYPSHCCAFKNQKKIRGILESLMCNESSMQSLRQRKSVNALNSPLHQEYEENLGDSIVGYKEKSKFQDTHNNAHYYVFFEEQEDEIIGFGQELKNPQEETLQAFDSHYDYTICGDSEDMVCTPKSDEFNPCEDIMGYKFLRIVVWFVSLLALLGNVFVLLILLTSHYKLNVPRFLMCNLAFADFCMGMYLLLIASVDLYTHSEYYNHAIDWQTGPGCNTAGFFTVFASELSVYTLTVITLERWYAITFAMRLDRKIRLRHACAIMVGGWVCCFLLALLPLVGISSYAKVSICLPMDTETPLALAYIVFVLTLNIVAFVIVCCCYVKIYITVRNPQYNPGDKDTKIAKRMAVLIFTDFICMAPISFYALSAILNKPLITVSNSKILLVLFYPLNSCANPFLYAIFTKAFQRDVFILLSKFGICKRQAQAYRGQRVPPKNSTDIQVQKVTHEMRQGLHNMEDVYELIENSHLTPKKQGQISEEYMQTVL
Estrogen receptor (Homo sapiens), sequence (P03372 whole entry, looked up): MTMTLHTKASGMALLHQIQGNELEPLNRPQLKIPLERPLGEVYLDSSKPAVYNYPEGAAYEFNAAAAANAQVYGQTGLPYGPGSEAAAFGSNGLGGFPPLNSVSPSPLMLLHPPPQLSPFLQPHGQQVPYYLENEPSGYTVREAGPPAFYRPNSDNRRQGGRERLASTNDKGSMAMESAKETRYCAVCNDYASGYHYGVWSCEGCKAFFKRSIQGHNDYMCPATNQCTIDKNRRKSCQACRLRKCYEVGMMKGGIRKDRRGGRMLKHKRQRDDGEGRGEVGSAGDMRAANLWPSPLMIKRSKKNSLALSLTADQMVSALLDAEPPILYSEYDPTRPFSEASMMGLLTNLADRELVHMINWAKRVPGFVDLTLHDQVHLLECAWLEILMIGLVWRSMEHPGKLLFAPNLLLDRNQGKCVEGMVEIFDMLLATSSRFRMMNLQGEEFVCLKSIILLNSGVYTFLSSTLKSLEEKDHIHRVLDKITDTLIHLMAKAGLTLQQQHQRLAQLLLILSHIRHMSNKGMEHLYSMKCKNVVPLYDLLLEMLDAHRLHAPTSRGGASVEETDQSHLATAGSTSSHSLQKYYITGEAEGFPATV
Progesterone receptor (Homo sapiens), sequence (P06401 whole entry, looked up): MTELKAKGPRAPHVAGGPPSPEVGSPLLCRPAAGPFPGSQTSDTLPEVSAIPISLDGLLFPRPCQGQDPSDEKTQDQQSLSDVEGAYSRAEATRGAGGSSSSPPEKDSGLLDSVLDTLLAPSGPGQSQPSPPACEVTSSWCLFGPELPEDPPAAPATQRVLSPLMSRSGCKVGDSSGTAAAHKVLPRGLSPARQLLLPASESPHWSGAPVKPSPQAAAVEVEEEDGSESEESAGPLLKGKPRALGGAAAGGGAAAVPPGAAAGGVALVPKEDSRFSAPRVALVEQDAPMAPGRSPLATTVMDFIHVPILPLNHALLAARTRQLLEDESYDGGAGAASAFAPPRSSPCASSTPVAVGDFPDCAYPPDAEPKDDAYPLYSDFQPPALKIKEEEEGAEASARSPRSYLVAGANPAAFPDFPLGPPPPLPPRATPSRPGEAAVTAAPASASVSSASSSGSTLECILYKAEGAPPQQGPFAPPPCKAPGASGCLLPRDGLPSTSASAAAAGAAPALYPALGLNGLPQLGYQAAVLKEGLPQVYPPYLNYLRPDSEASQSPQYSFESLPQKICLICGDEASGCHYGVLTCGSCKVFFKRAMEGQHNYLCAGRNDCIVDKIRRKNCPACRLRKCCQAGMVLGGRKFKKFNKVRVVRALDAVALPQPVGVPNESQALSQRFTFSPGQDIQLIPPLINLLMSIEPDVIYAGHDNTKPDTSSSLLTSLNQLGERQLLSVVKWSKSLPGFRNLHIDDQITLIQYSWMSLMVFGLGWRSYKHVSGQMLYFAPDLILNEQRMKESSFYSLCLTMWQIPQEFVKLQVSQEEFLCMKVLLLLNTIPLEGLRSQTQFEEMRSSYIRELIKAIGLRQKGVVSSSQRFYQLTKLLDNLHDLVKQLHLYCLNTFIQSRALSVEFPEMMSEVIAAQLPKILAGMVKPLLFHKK

For the compound `CCS(=O)(=O)CCn1c([N+](=O)[O-])cnc1C`, the outcome in [1], in [2], in test [3], in [4] and in [10] was inactive. For the same compound, the Potency result in [5], in test [6], in [7], in test [8] and in test [9] was “inactive” each time.
Consider `CC(C)C(=O)c1ccccc1`, for which the result in test [1], in [2], in test [3], in [4] and in [10] was inactive. Moreover, the Potency entry in test [5], in test [6], in [7], in test [8] and in test [9] was “inactive” in each case.
On to `CCN(CC)C(=O)C1CN2CCc3cc(OC)c(OC)cc3C2CC1OC(C)=O` (stereo not given), for which the compound was classed as inactive in [1], in test [2], in [3] and in test [4]. Further, the Potency entry in [5], in test [6], in test [7], in test [8] and in [9] was “inactive” each time.
Consider `CC(C)COC(=O)/C=C/c1ccccc1`, for which the compound was called inactive in [1], in test [2], in test [3] and in test [4]. Besides, the Potency entry in test [5], in test [6], in test [7], in test [8] and in [9] was “inactive” each time.
As for `CC(C)CCO`, the result in test [1], in [2], in test [3], in test [4] and in [10] was inactive. For the same compound, the Potency result in test [5], in test [6], in test [7], in [8] and in [9] was “inactive” each time.
For the compound `NC(=O)C1(N2CCCCC2)CCN(CCCC(=O)c2ccc(F)cc2)CC1`, the compound was called inactive in test [1], in test [2], in test [3], in test [4] and in test [10]. The Potency result in test [5], in test [6], in test [7], in test [8] and in [9] was “inactive” each time.
`O=c1[nH]c(=O)c2[nH]c(=O)[nH]c2[nH]1`: the activity change, negative = cytotoxicity was 3.94% [at 8.39 µM] in test [1], 1.17% [at 8.39 µM] in test [5], -11.7% [at 8.39 µM] in [8] and -1.97% [at 8.39 µM] in test [9]. The figures for the activation in [2] and in test [6] were 0.0928% [at 8.39 µM] and -0.558% [at 8.39 µM], respectively. The cAMP activity change in test [3] is -3.72% [at 8.39 µM]. Further, the results for the activity change, negative = inhibition in [4] and in [7] were 0.717% [at 8.39 µM] and 0.247% [at 8.39 µM], respectively. Besides, in test [10], the viability change, negative = cytotoxic is 2.42% [at 6.97 µM].
With `CC(C)CCCCCCOC(=O)C1CCCCC1C(=O)OCCCCCCC(C)C` (stereo not given), the call in test [1], in test [2], in test [3] and in test [4] was inactive. The Potency entry in test [5], in [6], in test [7], in [8] and in [9] was “inactive” in each case.
Turning to `CN(C)CCOCCN(C)CCO`, the call in [1], in test [2], in [3], in [4] and in [10] was inactive. In addition, the Potency result in [5], in [6], in [7], in test [8] and in [9] was “inactive” each time.
With `Nc1ccc(S(=O)(=O)NC(=O)c2ccccc2)cc1`, the compound was classed as inactive in [1], in test [2], in [3], in test [4] and in [10]. For the same compound, the Potency result in test [5], in test [6], in test [7], in test [8] and in test [9] was “inactive” throughout.
With `CO[Si](CCCS)(OC)OC`, the result in test [1], in [2], in test [3] and in test [4] was inactive. For the same compound, the Potency result in [5], in [6], in test [7] and in test [8] was “inactive” in each case.
For the compound `CCCOC(=O)CCCCC(=O)OCCC`, the call in [1], in test [2], in test [3], in test [4] and in [10] was inactive. Further, the Potency entry in test [5], in test [6], in [7], in [8] and in [9] was “inactive” each time.
On to `COc1cc([N+](=O)[O-])ccc1N`, for which the call in test [1], in test [2], in test [3], in [4] and in [10] was inactive. The Potency in [5] was 38.6 µM (active). In addition, the Potency entry in test [6], in [8] and in [9] was “inactive” in each case.
Regarding `CCCCCCCCCCC`, the compound was called inactive in test [1], in [2], in test [3], in test [4] and in test [10]. In addition, the Potency entry in [5], in test [6] and in test [7] was “inactive” each time.
As to `COC(OC)C(C)c1ccccc1` (stereo not given), the call in test [1], in test [2], in test [3], in test [4] and in test [10] was inactive. Also, the Potency entry in test [5], in test [6], in [7] and in test [8] was “inactive” in each case.
Take `O=C(Oc1ccccc1C(=O)O)c1ccccc1O`: the call in [1], in test [2], in test [3], in [4] and in test [10] was inactive. For the same compound, the Potency result in [5], in test [6], in test [7] and in [8] was “inactive” in each case.
As to `CC(=O)OC(C(=O)c1ccccc1)c1ccccc1` (stereo not given), the compound was called inactive in [1], in test [2], in [3], in test [4] and in test [10]. Also, the Potency entry in test [6], in test [7], in test [8] and in test [9] was “inactive” each time.
`C[C@H](CCC(=O)O)[C@H]1CC[C@H]2[C@@H]3[C@H](O)C[C@@H]4C[C@H](O)CC[C@]4(C)[C@H]3C[C@H](O)[C@]12C`: the call in [1], in [2], in [3], in test [4] and in test [10] was inactive. Moreover, the Potency result in test [6], in test [7], in [8] and in test [9] was “inactive” each time.
On to `Cc1cccc(Nc2ccncc2S(=O)(=O)NC(=O)NC(C)C)c1`, for which the result in [1], in test [2], in [3], in test [4] and in test [10] was inactive. Moreover, the Potency result in test [5], in [6], in test [7] and in [8] was “inactive” each time.
For `C=CCCCCCCCCCCC`, the activity change, negative = cytotoxicity is 4.44% [at 8.39 µM] in test [1], -5.87% [at 8.39 µM] in test [8] and -1.19% [at 8.39 µM] in [9]. Moreover, the activation in test [2] was 0.334% [at 8.39 µM]; in test [6] it was -0.805% [at 8.39 µM]. The cAMP activity change in test [3] was 1.9% [at 8.39 µM]. The figures for the activity change, negative = inhibition in [4] and in test [7] were 3.13% [at 8.39 µM] and 5.07% [at 8.39 µM], respectively. Also, in test [10], the viability change, negative = cytotoxic is 12.5% [at 6.97 µM].
In the case of `CCCCOC(=O)C(C)OC(=O)CCC` (stereo not given), the call in [1], in test [2], in [3] and in [4] was inactive. The Potency result in test [6], in [7] and in test [8] was “inactive” in each case.
As to `COc1ccc(NS(=O)(=O)c2ccc(N)cc2)nn1`, the result in test [1], in [2], in [3], in test [4] and in test [10] was inactive. In addition, the Potency result in test [5], in test [6], in [7] and in test [8] was “inactive” each time.
Consider `O=C(/C=C/c1ccccc1)NCCO`, for which the compound was classed as inactive in test [1], in test [2], in test [3], in [4] and in test [10]. For the same compound, the Potency entry in test [5], in [7], in test [8] and in test [9] was “inactive” in each case.
For the compound `CCCCC(CC)COC(=O)c1ccccc1` (stereo not given), the compound was called inactive in [1], in test [2], in [3], in [4] and in [10]. Further, the Potency entry in test [5], in test [6], in test [7] and in [8] was “inactive” each time.
As for `CCC1COC(=O)O1` (stereo not given), the compound was classed as inactive in [1], in test [2], in test [3], in test [4] and in test [10]. For the same compound, the Potency result in test [5], in test [6], in [7], in [8] and in test [9] was “inactive” throughout.
For `CC(=O)c1ccc(OCC(=O)N2CCCCC2)cc1`, the result in test [1], in test [2], in [3], in test [4] and in test [10] was inactive. Also, the Potency result in test [5], in [6], in [7], in test [8] and in test [9] was “inactive” throughout.
